Experiment [1] in a line: qHTS assay for identifying genotoxic compounds that show differential cytotoxicity against isogenic chicken DT40 cell lines with known DNA damage response pathways - Rev3 mutant cell line (AID 743014). Further: nearly all actives have a fitted effect of over 55% in size. Further: potency means the concentration at half of the fitted maximal effect. For orientation: qHTS replaces the single test concentration by a dilution series.
Experiment [2] can be described thus: qHTS assay to identify small molecule antagonists of the androgen receptor (AR) signaling pathway using the MDA cell line - cell viability counter screen (AID 743041; further: nearly all actives have a fitted effect of over 45% in size). The gist of the method: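 Same-well cytotoxicity was assessed by CellTiter-Fluor in MDA-kb2 AR-luc cells after 16 h of compound treatment under R1881 agonism.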
Experiment [3] relates to thyroid hormone receptor (rat, GH3 cells). In words: qHTS assay to identify small molecule agonists of the thyroid receptor (TR) signaling pathway (AID 743066; calls by dose curve).
For experiment [4], the target named is Estrogen receptor (Homo sapiens) (UniProt P03372). The experiment in a line: qHTS assay to identify small molecule antagonists of the estrogen receptor alpha (ER-alpha) signaling pathway (AID 743069; active means well fitted curve in the direction sought with a large enough effect in the signal ratio in the repeat runs, not every such curve was filed as active; the % refers to the signal ratio). An outline of the steps:
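Reporter cells (ER-alpha-bla, HEK293 background) are conditioned overnight in stripped-serum medium (2% charcoal-stripped FBS). Compound and 17beta-estradiol exposure runs 18 hr at 37C, 5% CO2.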

Experiment [5] is described as follows: qHTS assay to identify small molecule antagonists of the estrogen receptor alpha (ER-alpha) signaling pathway - cell viability counter screen (AID 743074; calls by dose curve;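 further: HEK293 cells carrying ER-alpha-UAS-bla reporter stimulated with 17beta-estradiol; nearly all actives have a fitted effect of over 45% in size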).
The target of experiment [6] is Estrogen receptor (Homo sapiens) (UniProt P03372). The experiment in a line: qHTS assay to identify small molecule agonists of the estrogen receptor alpha (ER-alpha) signaling pathway (AID 743075; calls by dose curve;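 further: HEK293 GripTite cells with ER-alpha and UAS-driven beta-lactamase reporter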).
Estrogen receptor (Homo sapiens), sequence (P03372 whole entry, looked up): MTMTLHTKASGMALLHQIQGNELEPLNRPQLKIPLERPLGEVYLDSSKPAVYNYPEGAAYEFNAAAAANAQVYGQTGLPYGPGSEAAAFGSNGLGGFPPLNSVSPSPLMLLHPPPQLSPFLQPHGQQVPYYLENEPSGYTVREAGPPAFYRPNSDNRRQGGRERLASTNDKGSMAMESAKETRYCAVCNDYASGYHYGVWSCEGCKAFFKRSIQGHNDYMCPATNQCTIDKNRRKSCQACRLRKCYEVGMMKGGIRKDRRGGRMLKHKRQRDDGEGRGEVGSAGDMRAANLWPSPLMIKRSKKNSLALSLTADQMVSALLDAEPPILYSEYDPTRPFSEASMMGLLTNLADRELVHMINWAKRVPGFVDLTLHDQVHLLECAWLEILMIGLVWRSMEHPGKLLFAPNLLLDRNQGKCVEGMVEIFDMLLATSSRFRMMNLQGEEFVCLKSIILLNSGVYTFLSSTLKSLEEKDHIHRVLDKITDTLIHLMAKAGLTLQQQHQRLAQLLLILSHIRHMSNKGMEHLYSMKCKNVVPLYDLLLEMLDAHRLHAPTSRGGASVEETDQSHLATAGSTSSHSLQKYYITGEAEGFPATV
Experiment [7] can be described thus: qHTS assay to identify small molecule antagonists of the estrogen receptor alpha (ER-alpha) signaling pathway using the BG1 cell line - cell viability counter screen (AID 743081).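 Further: compound given together with 17beta-estradiol as the ER stimulus; series mostly up to about 70 µM; nearly all actives have a fitted effect of over 45% in size.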
In another experiment the target is Aromatase (Homo sapiens) (UniProt P11511). The experiment in a line: qHTS assay to identify aromatase inhibitors (AID 743083). Further: series mostly up to about 70 µM; nearly all actives have a fitted effect of over 55% in size.
Aromatase (Homo sapiens), sequence (P11511 whole entry, looked up): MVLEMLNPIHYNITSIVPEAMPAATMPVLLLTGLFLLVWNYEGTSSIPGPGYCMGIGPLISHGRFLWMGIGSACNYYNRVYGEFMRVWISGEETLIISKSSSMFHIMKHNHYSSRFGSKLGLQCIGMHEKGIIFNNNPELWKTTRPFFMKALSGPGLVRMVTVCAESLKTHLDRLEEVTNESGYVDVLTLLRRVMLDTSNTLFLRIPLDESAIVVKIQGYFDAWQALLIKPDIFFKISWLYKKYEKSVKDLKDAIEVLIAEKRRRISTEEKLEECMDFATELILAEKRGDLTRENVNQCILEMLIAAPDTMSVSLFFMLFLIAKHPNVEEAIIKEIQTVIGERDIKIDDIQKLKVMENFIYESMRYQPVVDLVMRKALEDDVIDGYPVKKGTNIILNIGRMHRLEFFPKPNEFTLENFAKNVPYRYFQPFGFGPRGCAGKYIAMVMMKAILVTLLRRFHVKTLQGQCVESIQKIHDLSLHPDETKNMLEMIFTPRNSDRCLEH
Experiment [8] in a line: qHTS assay to identify small molecule antagonists of the glucocorticoid receptor (GR) signaling pathway - cell viability counter screen (AID 720693). Further: nearly all actives have a fitted effect of over 55% in size.
Experiment [9] in a line: qHTS assay to identify small molecule antagonists of the androgen receptor (AR) signaling pathway - cell viability counter screen (AID 743033; further: nearly all actives have a fitted effect of over 45% in size).
Experiment [10] addresses Estrogen receptor (Homo sapiens) (UniProt P03372). In words: qHTS assay to identify small molecule agonists of the estrogen receptor alpha (ER-alpha) signaling pathway using the BG1 cell line (AID 743079). Further: nearly all actives have a fitted effect of over 20% in size.
The nature of experiment [11]: qHTS assay for identifying genotoxic compounds that show differential cytotoxicity against isogenic chicken DT40 cell lines with known DNA damage response pathways - wild type cell line (AID 743012). Further: nearly all actives have a fitted effect of over 60% in size. Further: potency means the concentration at half of the fitted maximal effect. The gist of the method: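 Cells (DT40 wild type, 300/well) are treated with DMSO-dissolved compounds after a ~0.5 h pre-incubation and kept 40 h at 37 C/5% CO2. Viability is then measured by CellTiter-Glo luminescence following 30 min at room temperature.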

A short description of experiment [12]: qHTS assay to identify small molecule antagonists of the thyroid receptor (TR) signaling pathway - cell viability counter screen (AID 743064). Further: nearly all actives have a fitted effect of over 50% in size. Further: potency means the concentration at half of the fitted maximal effect. The gist of the method:
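Plate GH3.TRE-Luc cells; incubate 4 h at 37 °C; add compound, then T3 to 1 nM final; incubate 23.5 h; add CellTiter-Fluor; incubate 30 min at 37 °C, 5% CO2; read fluorescence.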

The nature of experiment [13]: qHTS assay to identify small molecule antagonists of the thyroid receptor (TR) signaling pathway (AID 743065). Further: series mostly up to about 70 µM; nearly all actives have a fitted effect of over 55% in size. An outline of the steps:
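GH3.TRE-Luc rat pituitary cells (two TREs driving luciferase) were dosed with compound, then stimulated with 1 nM T3 (final) for 23.5 h at 37 C. ONE-Glo luminescence was the read-out, with CellTiter-Fluor fluorescence as the cytotoxicity counter-screen.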

Experiment [14] in a line: qHTS assay for identifying genotoxic compounds that show differential cytotoxicity against isogenic chicken DT40 cell lines with known DNA damage response pathways - Rad54/Ku70 mutant cell line (AID 743015). Further: nearly all actives have a fitted effect of over 60% in size. Further: potency means the concentration at half of the fitted maximal effect.
Experiment [15] is described as follows: qHTS assay to identify small molecule antagonists of the estrogen receptor alpha (ER-alpha) signaling pathway using the BG1 cell line (AID 743080; calls by dose curve;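 further: BG1 cells stimulated with 17beta-estradiol alongside compound; series mostly up to about 70 µM; nearly all actives have a fitted effect of over 25% in size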). The gist of the method: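 BG1-Luc-4E2 cells (endogenous full-length ER-alpha, stable 4×ERE-luciferase) were starved 5 days in phenol-red-free medium with 10% charcoal-stripped FBS, plated 24 h, then given compound plus 17beta-estradiol for 21.5 h at 37 C; ONE-Glo luminescence read after 30 min.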

In PubChem BioAssay (Tox21) one finds Potency and outcome data, which are given here for 13 compounds.

Results filed as inconclusive are left out. Active and inactive are the calls of the source. Unless noted, the call rests on the fitted dose curve; in most records, active means well fitted curve in the direction sought with a large enough effect in the repeat runs; inconclusive means weak or mixed curves; inactive means no such curve, though single readings can be large; an effect the other way counts as inactive or inconclusive.

In the case of `CCCCC(CC)COCCCN` (stereo unspecified), the Potency in experiment [1] was 60.4 µM (active). In addition, the Potency entry (in experiment [2]; in [3]; in [4]; in [6]; in [7]; with Aromatase (Homo sapiens)) was “inactive” in each case. The outcome in experiment [5] was inactive.
With `CCN(CC)C(C)CN1c2ccccc2Sc2ccccc21` (stereo unspecified), the Potency result in experiment [8], in experiment [1], in experiment [9], in [2], in experiment [4] and in experiment [6] was “inactive” throughout. Moreover, the Potency entry (in [10]; in experiment [7]; with Aromatase (Homo sapiens)) was “inactive” in each case. Further, the compound was called inactive in experiment [5].
Regarding `CC[C@H](C)[C@@H](C(=O)O)n1sc2ccccc2c1=O`, the Potency result in experiment [11], in [9], in experiment [2], in experiment [12], in [13] and in experiment [3] was “inactive” each time. In addition, the Potency entry (in [4]; in [6]; in experiment [10]; in [7]; with Aromatase (Homo sapiens)) was “inactive” in each case. Also, the result in experiment [5] was inactive.
As to `O=S1(=O)N=C(O)c2ccccc21`, the Potency result in experiment [11], in experiment [1], in experiment [14], in [9], in experiment [2] and in [12] was “inactive” each time. Further, the Potency result (in experiment [7]; in the experiment with Aromatase (Homo sapiens)) was “inactive” in each case. Besides, the result in experiment [5] was inactive.
For `CC(C)(C)c1ccc(S)cc1`, the Potency result in experiment [8], in experiment [9], in experiment [2], in experiment [13], in experiment [3] and in [6] was “inactive” throughout. For the same compound, the Potency result (in experiment [7]; in the experiment with Aromatase (Homo sapiens)) was “inactive” throughout. Also, in [5], the compound was called inactive.
As for `CN(C(=O)CCCOc1ccc2[nH]c(=O)ccc2c1)C1CCCCC1`, the Potency entry in [8], in [1], in experiment [9], in experiment [2], in experiment [12] and in [3] was “inactive” in each case. The Potency entry (in experiment [7]; in the experiment with Aromatase (Homo sapiens)) was “inactive” in each case. The outcome in experiment [5] was inactive.
Turning to `CCCCCCCCCO`, the Potency result in experiment [8], in [12], in [13], in [3], in experiment [4] and in experiment [6] was “inactive” throughout. Further, the Potency result (in [10]; in [15]; in [7]; with Aromatase (Homo sapiens)) was “inactive” in each case. Moreover, in experiment [5], the outcome was inactive.
For the compound `c1ccc(-c2nc[nH]c2-c2ccccc2)cc1`, the Potency result in experiment [8], in experiment [9], in [2], in [12], in experiment [3] and in experiment [7] was “inactive” in each case. The Potency result in the experiment with Aromatase (Homo sapiens) was “inactive”. Moreover, the call in experiment [5] was inactive.
`O=c1[nH]cnc2ccccc12`: the Potency result in experiment [8], in experiment [9], in [2], in experiment [13], in experiment [3] and in [4] was “inactive” each time. The Potency result (in experiment [6]; in [10]; in experiment [15]; in [7]; with Aromatase (Homo sapiens)) was “inactive” throughout. Moreover, the compound was classed as inactive in experiment [5].
Regarding `CCOc1ccc(NC(=O)CC(C)=O)cc1`, the Potency result (in experiment [8]; in [9]; in experiment [2]; in experiment [12]; in experiment [7]; in the experiment with Aromatase (Homo sapiens)) was “inactive” in each case. Also, the call in [5] was inactive.
For `CN1CCC(=C2c3ccccc3C=Cc3ccccc32)CC1`, the Potency in experiment [11] is 7.5 µM (active); in experiment [1], 10.6 µM (active); in [14] it was 13.3 µM (active); in [12], 15 µM (active). Besides, the Potency result (in [9]; in experiment [3]; in [6]; in experiment [10]; in experiment [7]; with Aromatase (Homo sapiens)) was “inactive” in each case.
In the case of `OCC1CC2CC1C1CCC(CO)C21` (stereo unspecified), the Potency entry in [8], in experiment [9], in [12], in experiment [13], in experiment [3] and in [4] was “inactive” throughout. Moreover, the Potency entry (in [6]; in experiment [10]; in experiment [15]; in experiment [7]; with Aromatase (Homo sapiens)) was “inactive” throughout. Moreover, the Potency in [1] is 54.5 µM (active). For the same compound, the compound was called inactive in [5].
In the case of `O=C(O)Cc1cc(I)c(Oc2ccc(O)c(I)c2)c(I)c1`, the Potency result in experiment [11], in [1], in experiment [9], in [2], in [12] and in [7] was “inactive” each time. For the same compound, in the experiment with Aromatase (Homo sapiens), the Potency result was “inactive”. Besides, the outcome in experiment [5] was inactive.
